High-throughput results (PubChem)
S2 tox: viability counter-screen for ATXN expression inhibitors; S2 cells (HEK-293 line with an ATXN2-luciferase reporter) viability, CellTiter-Fluor protease fluorescence, 24 h; Potency, µM (titrated, usually from 56.7 µM), actives largely listed as cytotoxic; 0.49% of 400,000 active; note: nearly all actives have a fitted effect of over 40% in size
VP16 counter: counter-screen for ROR gamma inhibitors: Gal4-VP16 reporter; Drosophila S2 Gal4-VP16 UAS-luciferase, luminescence, 20 h; Potency, µM (series often up to 53.6 µM), for the others: top-dose activity, negative = inhibition, hits mostly inhibitors; 3.5% of 310,000 active;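 note: Gal4-VP16 expression switched on by copper sulfate through the metallothionein promoter; % is set by controls: 0 for no effect and ±100 for the full control effect; nearly all actives have a fitted effect of over 50% in size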
TGFb inhibitor: TGF-b pathway inhibition; HepG2 CAGA-GFP TGF-b/SMAD3 reporter, GFP fluorescence, 18 h; TGF-beta stimulated, 500 pg/mL final; Potency, µM (doses to about 46.1 µM), for inactives: at the highest dose activity, negative = inhibition, actives largely listed as inhibitors; 1.2% of 410,000 active; AID 588855; note: % is set by controls: 0 for no effect and ±100 for the full control effect; nearly all actives have a fitted effect of over 65% in size
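HEPG2 CAGA-GFP cells (1000/well, DMEM with 1% FBS) were pre-incubated 2 h at 37 degrees C, given compound by pin tool, then stimulated with TGF-beta at 500 pg/mL final for 18 h before per-cell GFP fluorescence imaging.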
ATXN2 expr inh: reduces ATXN2 reporter expression in HEK-293 cells. HEK-293 ATXN2-luciferase reporter, luminescence, 24 h. Potency, µM (top dose mostly 57 µM), inactives show top-dose activity change, negative = inhibition, actives largely listed as inhibitors. 0.72% of 360,000 active. AID 1745845; note: % is set by controls: 0 for no effect and ±100 for the full control effect; nearly all actives have a fitted effect of over 55% in size
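qHTS (up to 57 uM final) was run with 24 h compound exposure of reporter cells at 37 °C. Each well was multiplexed: SteadyGlo luminescence measured ATXN2-luciferase expression after a fluorogenic Gly-Phe-AFC viability readout (25 uM final).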
RORgamma inh: ROR gamma (mouse) transcription inhibition | P51450 | Drosophila S2 Gal4-RORgamma UAS-luciferase reporter, 20 h | Potency, µM (doses to about 53.6 µM), inactives show at the highest dose activity change, negative = inhibition, usual class: inhibitors | 5.4% of 310,000 active; note: % is set by controls: 0 for no effect and ±100 for the full control effect; nearly all actives have a fitted effect of over 60% in size
Target sequence (P51450 whole entry, looked up, the tested form may be a part): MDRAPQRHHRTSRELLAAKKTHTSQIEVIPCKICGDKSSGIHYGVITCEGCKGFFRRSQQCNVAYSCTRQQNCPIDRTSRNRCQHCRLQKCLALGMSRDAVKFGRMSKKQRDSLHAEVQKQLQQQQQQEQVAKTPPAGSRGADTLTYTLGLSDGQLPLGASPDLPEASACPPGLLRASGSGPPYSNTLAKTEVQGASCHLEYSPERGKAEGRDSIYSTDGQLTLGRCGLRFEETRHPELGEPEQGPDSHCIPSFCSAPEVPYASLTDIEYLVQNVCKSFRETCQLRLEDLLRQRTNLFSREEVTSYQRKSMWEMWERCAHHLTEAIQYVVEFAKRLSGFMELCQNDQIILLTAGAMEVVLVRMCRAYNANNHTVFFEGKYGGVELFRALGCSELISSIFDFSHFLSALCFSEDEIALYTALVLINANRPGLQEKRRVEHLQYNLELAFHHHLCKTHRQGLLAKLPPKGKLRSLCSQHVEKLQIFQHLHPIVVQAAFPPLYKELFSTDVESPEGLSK
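A Gal4/UAS one-hybrid system in insect cells: metallothionein-promoter Gal4–ROR gamma fusion plus Photinus luciferase reporter. Copper sulfate 700 uM final, 20 hr ambient incubation, luminescent detection after 10 min with reagent.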
HepG2 viability: kills HepG2 cells in TGF-b inhibitor counter-screen; HepG2 CAGA-GFP viability, ATP luminescence, 18 h; Potency, µM (series often up to 46.1 µM), for the others: at the top dose activity change, negative = cytotoxicity, usual class: cytotoxic; 0.76% of 410,000 active; AID 588856
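HepG2 CAGA-GFP cells (1000/well, DMEM with 1% FBS) received compound, then TGF-beta at 500 pg/mL final, and were incubated 18 hours at 37 degrees C. Viability was read by CellTiter-Glo luminescence. Media-only wells were set as complete cell-killing and DMSO as no toxicity.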
* marks the source's active call; other numbers are inactive results; i = inactive; ? = inconclusive; / = no result given; [ ] = remark or other dose. The list is not random: actives were taken first. Their share in the collection is about 6.1%. Calls come from the whole dose curve; as a rule, active = well fitted curve in the direction sought with a large enough effect; inconclusive = small, poorly fitted or top-dose-only effect, or another doubt; inactive = no such curve, though single readings can be large; an effect the other way counts as inactive or inconclusive. Potency is the fitted concentration of half-maximal effect.

SMILES | S2 tox | VP16 counter | TGFb inhibitor | ATXN2 expr inh | RORgamma inh | HepG2 viability
CCc1ccc(NC(=O)CN(Cc2ccccc2)S(=O)(=O)c2ccc3nc(C)sc3c2)cc1 | i | / | -22% | -13% | / | -20%
COc1ccc(OCC(=O)OCc2cc(=O)n3nc(C4CCCCC4)sc3n2)cc1 | i | / | 0% | 4% | / | 1%
COC(=O)[C@@H]1CCCN1C(=O)c1c(OC)cc(=O)n2c1CCN(Cc1ccc3cccnc3c1)CC2 | i | / | / | / | / | /
CCOc1ccc(OCc2cccc(C(=O)Nc3ccc(CN4CCCCC4)cc3)c2)cc1 | ? | -14% | 0% | ? | -37% | 10µM*
COC(=O)Cn1c(CN2CCN(c3ccc(F)cc3)CC2)nc2c1c(=O)n(C)c(=O)n2C | i | 2.8µM* | -21% | -4% | -30% | -9%
Cc1cc(C)c(C(=O)CC(=O)c2ccccc2Cl)c(O)c1 | ? | 4.5µM* | ? | ? | 2.2µM* | -23%
Cc1cc(OCC(=O)Nc2sc3c(c2C#N)CCC(C)C3)ccc1Cl (centres undefined) | i | / | ? | 11% | / | -17%
COc1ccc(-c2cc(C3CC3)nc(SCC(=O)c3cccs3)c2C#N)cc1 | i | 4% | 14% | -23% | ? | -5%
C=CCN1[C@@H](C(C)C)COCCS1(=O)=O | / | / | 6% | / | / | 8%
COc1ccc(CCC(=O)NCc2ccc3c(c2)CCN3C(=O)c2ccc(Cl)cc2)cc1 | / | / | -1% | / | / | 3%
CCN(CC(=O)NC(C)C)Cc1nc2sc3c(c2c(=O)[nH]1)CCC3 | i | 4.5µM* | 2% | -3% | 1.1µM* | -14%
CCOC(=O)c1nc(NNC(=O)c2ccc([N+](=O)[O-])cc2)sc1C | ? | 6.3µM* | ? | ? | ? | -55%
CCN=c1scc(C)n1/N=C/c1ccc(O)c(O)c1O | ? | ? | -23% | -12% | 3.5µM* | -15%
Cn1c(=O)n(C)c2cc(/C=N/NC(=S)NCc3ccccc3)ccc21 | i | ? | -3% | 0% | 10µM* | -4%
CCOc1ccc(N(C)C(=O)C2CCN(S(=O)(=O)c3ccc4c(c3)CCCN4C(C)=O)CC2)cc1 | i | / | ? | -14% | / | -18%
Cc1cccc(/C=N/NC(=O)c2ccc(Br)cc2)c1 | i | -20% | ? | 33% | 18µM* | -12%
Cc1ccc(-c2noc(C3CC(=O)N(c4ccc5c(c4)OCCO5)C3)n2)cc1 (centres undefined) | i | / | -18% | -3% | / | -3%
COc1cccc(/C=C/c2nc3ccccc3nc2/C=C/c2cccc(OC)c2OC)c1OC | / | / | 25% | / | / | -18%
C(=Nc1ccc(/C=C/c2ccnc3ccccc23)cc1)c1cccs1 | / | / | -2% | / | / | -22%
Cc1ccc(OCC(=O)NNC(=O)c2ccc(NC(=O)C3CC3)cc2)c(C)c1 | i | -1% | -15% | -3% | ? | -12%
Cc1ccc2c(c1)c(N=O)c(O)n2Cc1ccc(Cl)cc1 | i | ? | -19% | -2% | ? | -53%
COc1ccc(OC)c(-c2noc(N3CCN(c4ccc(C(C)=O)cc4)CC3)n2)c1 | i | / | ? | -33% | / | -3%
CCNC(=S)N/N=C(\C)c1ccco1 | i | 13µM* | ? | -3% | 4µM* | -21%
CCC(=O)N[C@@H]1c2ccccc2C2(CCN(Cc3ccccn3)CC2)[C@H]1OC | i | / | / | / | / | /
CCOc1cc(CNCCSc2nnnn2C)ccc1OCc1ccc(Cl)cc1Cl | i | / | ? | ? | / | 11µM*
SMILES | S2 tox | VP16 counter | TGFb inhibitor | ATXN2 expr inh | RORgamma inh | HepG2 viability
N#CC1=C(N)SC2(CCCCC2)SC1c1ccccc1 (centres undefined) | i | ? | -18% | 28% | 6.3µM* | 14%
CCSc1nc(-c2ccccc2)nc(C(Cl)Cl)n1 | ? | 10µM* | 5.6µM* | ? | 1.3µM* | 7.1µM*
CCOc1ccc(NC(=S)NC(=O)/C=C/c2ccc(C)cc2)c([N+](=O)[O-])c1 | ? | -17% | -27% | ? | 37% | -7%
Cc1ccc(-n2ncc(C(=O)NCCc3ccsc3)c2C2CCN(C(=O)OC(C)(C)C)CC2)cc1C | / | / | -17% | / | / | -10%
COCCn1c(C)cc(C(=O)CSc2nnc3ccccn23)c1C | i | ? | -1% | 7.1µM* | 3.2µM* | -24%
C#CCOCCOCCOCCNc1nc(N2CCN(C(=O)CCCCCCCCCCNC(=O)[C@H](CCCCN)n3cc(CCO)nn3)CC2)nc(N2CCN(C(=O)CCCCCCCCCCNC(=O)[C@H](CCCN=C(N)N)n3cc(C[C@@H](C)CC)nn3)CC2)n1 | 18µM* | / | ? | 20µM* | / | -109%
Cc1ccc(NC(=O)C(=O)NCC(c2cccnc2)N2CCN(Cc3ccccc3)CC2)cc1C (centres undefined) | i | / | 9% | -11% | / | -30%
CC(C)(C)OC(=O)[C@H](Cc1ccccc1)NC(=O)c1[nH]cnc1C(=O)Nc1ccc(Cl)cc1 | / | 8.9µM* | ? | ? | 4µM* | 16µM*
Cc1c(N2C(=O)/C(=C3/C(=O)N(C)c4ccccc43)SC2=S)c(=O)n(-c2ccccc2)n1C | i | 9% | -12% | -6% | 7.9µM* | -12%
Cc1ccc2cc3c(N)c(C(=O)N4CCOCC4)sc3nc2c1 | i | ? | 0% | 43% | ? | -7%
O=C(NC(=S)NNC(=O)c1ccccc1O)c1ccco1 | i | 3.5µM* | 13% | -17% | -19% | -22%
S=c1[nH]nc(C2CCCCC2)n1/N=C/C(Cl)=C\c1ccccc1 | i | 5.6µM* | ? | 4% | 2µM* | -26%
O=c1cc(-c2ccc(O)cc2)oc2cc(O[C@@H]3O[C@H](CO)[C@H](O)[C@H](O)[C@H]3O)cc(O)c12 | / | -17% | 1% | / | 1% | -15%
O=C1C=C(c2ccc3[nH]ccc3c2)C[C@@H](c2ccc(Cl)cc2)C1 | ? | / | 11µM* | 0% | / | -23%
CS(=O)(=O)c1ccccc1-c1nnc(NC(=O)Cc2ccccc2)o1 | i | ? | ? | -6% | 11µM* | -28%
